# PubChem BioAssay (EPA / NIEHS)
# Several values for one entry are separate records, joined by “and”; a condition that tells them apart may be missing. Identical values can stand only once. Inconclusive results are not listed. More than one record can exist for a structure, and the calls need not agree. Activity calls are given as the source filed them. The calls were made as follows, unless noted: active = hit-call score of the fitted dose curve at least 0.9, where 1 is the maximum; inactive = score below 0.9.
# How the values were obtained:
# [1] = read-out: E-selectin (Homo sapiens) (UniProt P16581); test: BSK_SAg_Eselectin: BioMAP Diversity Plus: SAg Assay for Eselectin Biomarker Activity (AID 2283091); details: primary human HUVEC with PBMC; actives raise or lower the signal
# Summary of the method: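 Co-culture: HUVEC + PBMC. Dose compound; 24 h. ELISA for E-selectin. Bidirectional fit vs DMSO.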
# [2] = read-out: Monokine induced gamma interferon (MIG), CXCL9 (gene 4283); test: BSK_SAg_MIG: BioMAP Diversity Plus: SAg Assay for Monokine induced gamma interferon (MIG) Biomarker Activity (AID 2283092); details: primary human HUVEC with PBMC; actives raise or lower the signal
# Summary of the method: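 ELISA readout of MIG/CXCL9; primary human umbilical vein endothelial cells co-cultured with peripheral blood mononuclear cells; 24 h post-dose; gain/loss fit vs DMSO baseline.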
# [3] = BSK_SAg_PBMCCytotoxicity: PBMC Cytotoxicity Assessment in the BioMAP Diversity Plus: SAg Assay (AID 2283093); details: primary human HUVEC with PBMC;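 also: PBMC viability measured as Alamar Blue reduction fluorescence at 546/580 nm; fitted both ways against DMSO so a hit may be loss or gain of signal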;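 as to AC50: PBMC superantigen activated with SEB plus TSST-1 one hour after compound addition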
# Summary of the method: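 Alamar Blue reduction (6 h, ex/em 546/580 nm) read after 90 h culture of PBMC pre-dosed 1 h then stimulated with SEB plus TSST-1, 20 ng/mL each. Gain or loss of signal fitted relative to DMSO.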
# [4] = read-out: Interleukin-8 (IL8), CXCL8 (gene 3576); test: BSK_SAg_IL8: BioMAP Diversity Plus: SAg Assay for Interleukin-8 (IL8) Biomarker Activity (AID 2283094); details: primary human HUVEC with PBMC; actives raise or lower the signal
# Summary of the method: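 Primary human endothelial cells with PBMC, exposed 24 h; IL-8 determined by ELISA, analysed bidirectionally relative to DMSO.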
# [5] = BSK_SAg_Proliferation: Cell Proliferation Assessment in the BioMAP Diversity Plus: SAg Assay (AID 2283095); details: primary human HUVEC with PBMC;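 also: relative cell number as total protein by SRB absorbance in sub-confluent culture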
# Summary of the method: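 A human primary co-culture of umbilical vein endothelium and blood mononuclear cells receives compound; relative cell number is quantified at 96 h by SRB staining and 560 nm absorbance, with DMSO-referenced bidirectional curve fitting.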
# [6] = BSK_SAg_SRB: Viability Assessment in the BioMAP Diversity Plus: SAg Assay (AID 2283096); details: primary human HUVEC with PBMC;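 also: cells read one day after compound addition; hits may be either gain or loss of signal compared with DMSO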
# Summary of the method: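 SRB absorbance at 560 nm served as the viability read-out. Cells (HUVEC plus peripheral blood mononuclear cells) were TCA-fixed and stained 24 h post-dosing; activity fitted in both directions against DMSO controls.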
# [7] = biological target: human CYP1A1, CYP1A1 (gene 1543) (UniProt P04798); test: NVS_ADME_hCYP1A1: NovaScreen (NVS) CYP450-related Enzyme Activity (ADME) Assay for human CYP1A1 (AID 2283100; active = hit-call score of the fitted dose curve at least 0.9, where 1 is the maximum)
# Summary of the method: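 Recombinant hCYP1A1 + fluorogenic substrate, cell-free; 1 h; fluorescence read. Single-point 10 uM (duplicate) → concentration series, max 20 uM. Acetonitrile negative control.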
# [8] = biological target: human CYP2B6, CYP2B6 (gene 1555) (UniProt P20813); test: NVS_ADME_hCYP2B6: NovaScreen (NVS) CYP450-related Enzyme Activity (ADME) Assay for human CYP2B6 (AID 2283101; active = hit-call score of the fitted dose curve at least 0.9, where 1 is the maximum)
# Summary of the method: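 Fluorescence-based enzyme activity of recombinant human CYP2B6, measured 1 h post-dose against acetonitrile vehicle baseline. Screened at a single concentration of 10 uM in duplicate before concentration-response follow-up.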
# [9] = biological target: human CYP2C9, CYP2C9 (gene 1559) (UniProt P11712); test: NVS_ADME_hCYP2C9: NovaScreen (NVS) CYP450-related Enzyme Activity (ADME) Assay for human CYP2C9 (AID 2283108; active = hit-call score of the fitted dose curve at least 0.9, where 1 is the maximum)
# Summary of the method: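 Fluorescence readout of CYP2C9 activity (SF9-expressed human enzyme) at 0.75 h. The primary screen used 10 uM in duplicate, with concentration-response follow-up for actives; acetonitrile was the negative control.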
# [10] = biological target: Cytochrome P450 3A4 (Homo sapiens) (UniProt P08684); test: NVS_ADME_hCYP3A4: NovaScreen (NVS) CYP450-related Enzyme Activity (ADME) Assay for human CYP3A4 (AID 2283110; active = hit-call score of the fitted dose curve at least 0.9, where 1 is the maximum)
# Summary of the method: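 Compounds screened in duplicate at 10 uM, with follow-up concentration-response for actives, against insect-cell-expressed recombinant enzyme. Activity read by fluorescence 0.33 h after dosing; loss of signal versus acetonitrile control indicates inhibition.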
# [11] = biological target: Cytochrome P450 2C19 (Homo sapiens) (UniProt P33261); test: NVS_ADME_hCYP2C19: NovaScreen (NVS) CYP450-related Enzyme Activity (ADME) Assay for human CYP2C19 (AID 2283113; active = hit-call score of the fitted dose curve at least 0.9, where 1 is the maximum;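 as to AC50: potency for inhibition seen as loss of fluorescent signal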)
# Summary of the method: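 Fluorescence intensity was measured 1 hour after chemicals were added to insect-cell-derived recombinant CYP2C19 with fluorogenic substrate. Decreased signal versus acetonitrile control was taken as reduced enzyme activity; initial testing used 10 uM in duplicate.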
# [12] = biological target: human CYP19A1, CYP19A1 (gene 1588) (UniProt P11511); test: NVS_ADME_hCYP19A1: NovaScreen (NVS) CYP450-related Enzyme Activity (ADME) Assay for human CYP19A1 (AID 2283098; active = hit-call score of the fitted dose curve at least 0.9, where 1 is the maximum;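 as to AC50: potency for inhibitors seen as loss of fluorescent enzyme signal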)
# Summary of the method: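 Primary testing was in duplicate at a single 10 uM concentration, with actives followed up in concentration-response series. Fluorescence read-out of recombinant enzyme activity at 0.5 h, cell-free. Acetonitrile was the negative-control baseline.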
# [13] = biological target: rat CYP2A1, Cyp2a1 (gene 24894) (UniProt P11711); test: NVS_ADME_rCYP2A1: NovaScreen (NVS) CYP450-related Enzyme Activity (ADME) Assay for rat CYP2A1 (AID 2283114)
# Summary of the method: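 Cell-free fluorescence enzyme-activity read on recombinant rat CYP2A1, taken 0.75 h post-dosing. Compounds were screened in duplicate at 10 uM, then hits tested in concentration series (max 20 uM); inhibition scored relative to acetonitrile baseline.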
# [14] = biological target: rat CYP2A2, Cyp2a2 (gene 24895) (UniProt P15149); test: NVS_ADME_rCYP2A2: NovaScreen (NVS) CYP450-related Enzyme Activity (ADME) Assay for rat CYP2A2 (AID 2283116; active = hit-call score of the fitted dose curve at least 0.9, where 1 is the maximum)
# Summary of the method: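 Compounds first tested in duplicate at 10 uM, then in singleton concentration series up to 20 uM when over threshold. Activity of the recombinant enzyme read by fluorescence at 0.2 h, normalised to acetonitrile vehicle.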
# [15] = biological target: rat CYP2C11, Cyp2c11 (gene 29277) (UniProt P08683); test: NVS_ADME_rCYP2C11: NovaScreen (NVS) CYP450-related Enzyme Activity (ADME) Assay for rat CYP2C11 (AID 2283118; active = hit-call score of the fitted dose curve at least 0.9, where 1 is the maximum)
# Summary of the method: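 Screened first at 10 uM in duplicate, hits followed by concentration-response. Recombinant rat enzyme activity monitored by fluorescence 0.33 h post-dosing, normalised to acetonitrile negative control.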
# [16] = biological target: rat CYP2C13, Cyp2c13 (gene 171521) (UniProt P20814); test: NVS_ADME_rCYP2C13: NovaScreen (NVS) CYP450-related Enzyme Activity (ADME) Assay for rat CYP2C13 (AID 2283121; active = hit-call score of the fitted dose curve at least 0.9, where 1 is the maximum)
# Summary of the method: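 Inhibition is read as decreased fluorescent product formation, referenced to acetonitrile vehicle. Cell-free recombinant rat Cyp2c13 reaction ran 0.75 hour; compounds first at 10 uM in duplicate, then concentration series for actives.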
# human CYP19A1, CYP19A1 (gene 1588), sequence (P11511 whole entry, looked up): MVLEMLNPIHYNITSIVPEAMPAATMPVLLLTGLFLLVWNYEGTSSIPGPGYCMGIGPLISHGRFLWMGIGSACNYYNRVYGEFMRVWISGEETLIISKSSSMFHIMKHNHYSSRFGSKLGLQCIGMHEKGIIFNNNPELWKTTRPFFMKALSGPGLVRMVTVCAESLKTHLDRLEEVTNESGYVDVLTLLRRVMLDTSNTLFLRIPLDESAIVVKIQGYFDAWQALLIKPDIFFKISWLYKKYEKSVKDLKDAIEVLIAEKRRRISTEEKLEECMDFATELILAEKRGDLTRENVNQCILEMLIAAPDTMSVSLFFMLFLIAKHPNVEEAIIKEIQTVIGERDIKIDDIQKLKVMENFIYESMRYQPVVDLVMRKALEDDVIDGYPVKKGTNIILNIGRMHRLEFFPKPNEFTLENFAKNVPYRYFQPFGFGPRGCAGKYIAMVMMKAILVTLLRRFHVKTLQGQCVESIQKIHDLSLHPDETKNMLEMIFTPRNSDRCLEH
# E-selectin (Homo sapiens), sequence (P16581 whole entry, looked up): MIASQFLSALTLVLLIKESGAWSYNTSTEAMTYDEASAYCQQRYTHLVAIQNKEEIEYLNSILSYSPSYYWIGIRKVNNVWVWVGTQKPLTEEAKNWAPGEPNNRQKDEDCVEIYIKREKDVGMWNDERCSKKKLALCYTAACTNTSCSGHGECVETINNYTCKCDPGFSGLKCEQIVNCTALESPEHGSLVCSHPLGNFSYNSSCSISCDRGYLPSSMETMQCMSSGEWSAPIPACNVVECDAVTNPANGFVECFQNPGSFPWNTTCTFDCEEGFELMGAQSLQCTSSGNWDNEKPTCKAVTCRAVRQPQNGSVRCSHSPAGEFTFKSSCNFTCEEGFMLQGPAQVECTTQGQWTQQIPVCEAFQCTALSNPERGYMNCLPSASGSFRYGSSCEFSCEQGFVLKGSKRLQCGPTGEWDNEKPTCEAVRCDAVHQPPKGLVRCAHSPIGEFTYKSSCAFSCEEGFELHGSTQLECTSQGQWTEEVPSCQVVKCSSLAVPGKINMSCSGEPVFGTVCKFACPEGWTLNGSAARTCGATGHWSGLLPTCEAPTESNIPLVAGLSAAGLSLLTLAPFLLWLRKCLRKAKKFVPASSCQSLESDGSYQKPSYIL
# human CYP2C9, CYP2C9 (gene 1559), sequence (P11712 whole entry, looked up): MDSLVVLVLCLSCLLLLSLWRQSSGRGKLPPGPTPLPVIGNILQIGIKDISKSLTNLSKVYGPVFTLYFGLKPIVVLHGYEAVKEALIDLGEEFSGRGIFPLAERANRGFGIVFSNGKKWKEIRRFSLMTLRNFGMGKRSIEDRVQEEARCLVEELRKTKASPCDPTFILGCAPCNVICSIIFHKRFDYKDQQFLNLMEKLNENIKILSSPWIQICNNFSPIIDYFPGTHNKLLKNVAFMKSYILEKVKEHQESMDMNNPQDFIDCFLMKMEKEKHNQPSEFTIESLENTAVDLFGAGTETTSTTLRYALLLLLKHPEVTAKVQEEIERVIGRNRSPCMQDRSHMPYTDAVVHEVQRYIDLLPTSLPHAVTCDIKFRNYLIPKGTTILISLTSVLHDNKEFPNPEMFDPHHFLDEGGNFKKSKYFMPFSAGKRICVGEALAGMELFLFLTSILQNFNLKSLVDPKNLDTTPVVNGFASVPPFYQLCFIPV
# rat CYP2C13, Cyp2c13 (gene 171521), sequence (P20814 whole entry, looked up): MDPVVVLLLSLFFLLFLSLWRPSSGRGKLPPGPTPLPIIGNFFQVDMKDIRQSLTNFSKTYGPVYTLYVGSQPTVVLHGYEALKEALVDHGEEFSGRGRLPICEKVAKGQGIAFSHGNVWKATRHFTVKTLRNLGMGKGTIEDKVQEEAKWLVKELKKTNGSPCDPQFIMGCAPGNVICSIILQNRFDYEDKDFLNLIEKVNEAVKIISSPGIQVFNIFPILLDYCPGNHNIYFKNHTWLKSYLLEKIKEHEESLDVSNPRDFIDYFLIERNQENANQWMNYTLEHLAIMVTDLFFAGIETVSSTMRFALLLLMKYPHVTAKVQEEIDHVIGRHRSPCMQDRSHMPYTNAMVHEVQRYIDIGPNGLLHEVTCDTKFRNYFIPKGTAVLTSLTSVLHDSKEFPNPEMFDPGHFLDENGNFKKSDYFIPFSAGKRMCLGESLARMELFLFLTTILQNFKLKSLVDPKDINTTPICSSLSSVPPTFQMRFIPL
# human CYP1A1, CYP1A1 (gene 1543), sequence (P04798 whole entry, looked up): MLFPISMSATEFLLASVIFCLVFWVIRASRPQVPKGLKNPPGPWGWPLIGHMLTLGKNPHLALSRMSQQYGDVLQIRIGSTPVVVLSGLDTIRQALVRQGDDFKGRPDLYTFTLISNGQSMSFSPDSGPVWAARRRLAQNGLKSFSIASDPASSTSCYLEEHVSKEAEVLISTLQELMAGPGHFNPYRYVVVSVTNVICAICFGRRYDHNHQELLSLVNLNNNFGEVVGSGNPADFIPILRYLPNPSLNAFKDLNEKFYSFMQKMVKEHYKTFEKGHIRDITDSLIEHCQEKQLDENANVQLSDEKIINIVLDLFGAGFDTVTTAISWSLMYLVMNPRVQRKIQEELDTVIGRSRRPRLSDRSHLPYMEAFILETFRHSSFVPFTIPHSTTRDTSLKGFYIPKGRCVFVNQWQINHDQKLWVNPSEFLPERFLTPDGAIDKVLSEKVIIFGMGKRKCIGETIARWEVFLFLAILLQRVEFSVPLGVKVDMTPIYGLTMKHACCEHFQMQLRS
# Cytochrome P450 3A4 (Homo sapiens), sequence (P08684 whole entry, looked up): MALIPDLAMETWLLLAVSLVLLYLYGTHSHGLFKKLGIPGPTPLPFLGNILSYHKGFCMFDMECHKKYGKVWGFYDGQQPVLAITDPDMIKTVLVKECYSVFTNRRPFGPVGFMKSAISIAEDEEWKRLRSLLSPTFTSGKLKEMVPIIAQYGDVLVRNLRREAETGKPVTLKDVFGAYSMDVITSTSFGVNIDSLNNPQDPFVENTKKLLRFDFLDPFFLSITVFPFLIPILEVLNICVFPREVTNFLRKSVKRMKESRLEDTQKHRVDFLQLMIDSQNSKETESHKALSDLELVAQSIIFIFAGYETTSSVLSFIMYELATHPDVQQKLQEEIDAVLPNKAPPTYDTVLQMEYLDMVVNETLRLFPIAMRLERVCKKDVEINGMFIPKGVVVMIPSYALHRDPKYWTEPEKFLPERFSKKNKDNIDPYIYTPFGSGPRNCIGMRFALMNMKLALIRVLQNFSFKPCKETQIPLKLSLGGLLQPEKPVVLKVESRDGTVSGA
# rat CYP2C11, Cyp2c11 (gene 29277), sequence (P08683 whole entry, looked up): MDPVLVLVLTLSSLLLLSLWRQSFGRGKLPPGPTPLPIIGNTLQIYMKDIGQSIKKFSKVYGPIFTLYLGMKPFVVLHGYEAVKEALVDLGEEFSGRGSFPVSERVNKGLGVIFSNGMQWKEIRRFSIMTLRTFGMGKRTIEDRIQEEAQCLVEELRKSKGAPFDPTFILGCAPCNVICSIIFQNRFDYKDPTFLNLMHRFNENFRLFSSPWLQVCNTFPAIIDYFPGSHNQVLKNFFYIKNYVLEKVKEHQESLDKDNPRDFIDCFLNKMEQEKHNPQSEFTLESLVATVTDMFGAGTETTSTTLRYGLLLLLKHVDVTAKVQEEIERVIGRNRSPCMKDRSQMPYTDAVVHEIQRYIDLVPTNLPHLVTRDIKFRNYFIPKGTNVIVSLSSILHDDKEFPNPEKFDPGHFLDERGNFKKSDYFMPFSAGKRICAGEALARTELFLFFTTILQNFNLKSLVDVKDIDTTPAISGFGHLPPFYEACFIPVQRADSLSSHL
# rat CYP2A1, Cyp2a1 (gene 24894), sequence (P11711 whole entry, looked up): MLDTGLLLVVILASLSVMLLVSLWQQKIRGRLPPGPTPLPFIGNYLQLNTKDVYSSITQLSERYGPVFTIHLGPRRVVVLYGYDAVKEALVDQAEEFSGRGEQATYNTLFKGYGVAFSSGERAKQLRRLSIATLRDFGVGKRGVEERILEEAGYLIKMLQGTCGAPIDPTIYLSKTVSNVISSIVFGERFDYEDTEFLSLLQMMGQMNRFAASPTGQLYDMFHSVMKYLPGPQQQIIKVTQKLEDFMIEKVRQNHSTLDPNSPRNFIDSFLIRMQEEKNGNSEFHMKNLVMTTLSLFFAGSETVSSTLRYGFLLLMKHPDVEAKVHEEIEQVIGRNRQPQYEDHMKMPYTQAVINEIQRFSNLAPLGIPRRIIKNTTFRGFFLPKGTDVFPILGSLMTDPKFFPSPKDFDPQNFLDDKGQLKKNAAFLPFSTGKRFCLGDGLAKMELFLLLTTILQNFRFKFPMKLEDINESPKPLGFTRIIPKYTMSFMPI
# human CYP2B6, CYP2B6 (gene 1555), sequence (P20813 whole entry, looked up): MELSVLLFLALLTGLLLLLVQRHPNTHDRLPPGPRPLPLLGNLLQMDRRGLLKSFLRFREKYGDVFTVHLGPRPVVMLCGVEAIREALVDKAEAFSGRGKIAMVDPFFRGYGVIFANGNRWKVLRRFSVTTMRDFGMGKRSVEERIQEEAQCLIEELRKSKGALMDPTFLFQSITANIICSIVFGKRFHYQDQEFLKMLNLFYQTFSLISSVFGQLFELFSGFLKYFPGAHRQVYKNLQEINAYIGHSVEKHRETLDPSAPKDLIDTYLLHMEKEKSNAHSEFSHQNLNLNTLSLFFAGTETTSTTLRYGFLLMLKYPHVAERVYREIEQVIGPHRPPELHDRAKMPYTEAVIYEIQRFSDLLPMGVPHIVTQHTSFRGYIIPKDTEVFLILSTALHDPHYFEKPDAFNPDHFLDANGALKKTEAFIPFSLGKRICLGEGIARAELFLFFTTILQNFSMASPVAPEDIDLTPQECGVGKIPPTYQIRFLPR
smiles,measurement,setting,value
CN1C(=O)N(c2ccccc2Br)Cc2cnc(Nc3ccc4c(c3)OCC(CO)O4)nc21 (stereo not given),AC50,[1],1.37 µM (active)
same,AC50,[2],2.89 µM (active)
same,AC50,[3],1.87 µM (active)
same,AC50,[4],1.62 µM (active)
same,AC50,[5],1.52 µM (active)
same,AC50,[6],2.23 µM (active)
CN1C(=O)CC[C@H]1c1cccnc1,outcome,[1],inactive
same,outcome,[2],inactive
same,outcome,[3],inactive
same,outcome,[5],inactive
CCN(Cc1cccnc1)C(=O)c1cccc(Cl)c1[C@]1(C)C(=O)N(Cc2ccc(OC)cc2OC)c2ccc(Cl)cc21,AC50,[1],7.27 µM (active)
same,outcome,[2],inactive
same,outcome,[3],inactive
same,AC50,[4],3.93 µM (active)
same,AC50,[5],7.09 µM (active)
same,AC50,[6],5.81 µM (active)
same,outcome,[7],inactive
same,outcome,[8],inactive
same,AC50,[9],2.28 µM (active)
same,AC50,[10],3.58 µM (active)
same,AC50,[11],1.01 µM (active)
Cc1oc2c(NC(=O)c3c(Cl)cccc3Cl)cccc2c1C(C)(C)O,AC50,[1],7.6 µM (active)
same,outcome,[2],inactive
same,AC50,[3],14.2 µM (active)
same,outcome,[4],inactive
same,AC50,[5],20.6 µM (active)
same,AC50,[6],25.3 µM (active)
same,AC50,[7],2.39 µM (active)
same,AC50,[10],7.44 µM (active)
CC(C)(C)c1cc(/C=C2\SC(N)=NC2=O)cc(C(C)(C)C)c1O,AC50,[1],7.42 µM (active)
same,AC50,[2],27.6 µM (active)
same,AC50,[3],11.1 µM (active)
same,AC50,[4],8.74 µM (active)
same,AC50,[5],7.44 µM (active)
same,AC50,[6],26.6 µM (active)
same,AC50,[11],1.16 µM (active)
Cc1ccc(C(C)C)cc1,outcome,[1],inactive
same,outcome,[2],inactive
same,outcome,[3],inactive
same,outcome,[4],inactive
same,outcome,[5],inactive
CO[C@H]1/C=C/O[C@@]2(C)Oc3c(C)c(O)c4c(O)c(c(/C=N/N5CCN(C)CC5)c(O)c4c3C2=O)NC(=O)/C(C)=C\C=C\[C@H](C)[C@H](O)[C@@H](C)[C@@H](O)[C@@H](C)[C@H](OC(C)=O)[C@@H]1C,outcome,[1],inactive
same,outcome,[2],inactive
same,AC50,[3],9.8 µM (active)
same,outcome,[4],inactive
same,AC50,[5],17.6 µM (active)
same,AC50,[11],10.7 µM (active)
CC(O)CC(C)(C)O (stereo not given),outcome,[1],inactive
same,outcome,[2],inactive
same,outcome,[3],inactive
same,outcome,[5],inactive
CC(C)(c1cc(Br)c(O)c(Br)c1)c1cc(Br)c(O)c(Br)c1,AC50,[1],22.1 µM (active)
same,AC50,[2],36.1 µM (active)
same,AC50,[3],33.3 µM (active)
same,AC50,[4],30.4 µM (active)
same,AC50,[5],25.4 µM (active)
same,AC50,[6],29.4 µM (active)
same,AC50,[9],2.93 µM (active)
O=C1CCC(C2CCCCC2)CC1,outcome,[1],inactive
same,outcome,[2],inactive
same,outcome,[3],inactive
same,outcome,[4],inactive
same,outcome,[5],inactive
same,outcome,[6],inactive
same,AC50,[12],11.6 µM (active)
same,outcome,[12],inactive
same,outcome,[11],inactive
COc1cc(C(=O)NC2CCN(C)CC2)ccc1Nc1ncc2c(n1)N(C1CCCC1)CC(F)(F)C(=O)N2C,AC50,[1],11.4 µM (active)
same,AC50,[2],14.4 µM (active)
same,AC50,[3],13.8 µM (active)
same,AC50,[4],10.2 µM (active)
same,AC50,[5],5.59 µM (active)
same,AC50,[9],6.56 µM (active)
same,AC50,[11],7.11 µM (active)
CCCCCCCC[Si](OCC)(OCC)OCC,AC50,[1],20.7 µM (active)
same,outcome,[2],inactive
same,AC50,[3],18.7 µM (active)
same,outcome,[4],inactive
same,outcome,[5],inactive
same,AC50,[6],31.7 µM (active)
CC/C(=C(/CC)c1ccc(O)cc1)c1ccc(O)cc1,AC50,[1],8.84 µM (active)
same,AC50,[2],31.9 µM (active)
same,AC50,[3],29.1 µM (active)
same,AC50,[4],13.4 µM (active)
same,AC50,[5],11.8 µM (active)
same,AC50,[13],8.99 µM (active)
same,AC50,[14],10.2 µM (active)
same,AC50,[15],1.95 µM (active) and 7.02 µM (active)
same,AC50,[16],1.08 µM (active) and 3.79 µM (active)
O=C(Nc1ccc(Cl)cc1)Nc1ccc(Cl)c(Cl)c1,AC50,[1],2.6 µM (active)
same,AC50,[2],2.11 µM (active)
same,AC50,[3],2.72 µM (active)
same,AC50,[4],2.29 µM (active)
same,AC50,[5],1.79 µM (active)
same,AC50,[6],2.28 µM (active)
same,AC50,[11],10 µM (active)
CCCCCCCCCCCO,outcome,[1],inactive
same,outcome,[2],inactive
same,AC50,[3],33.1 µM (active)
same,outcome,[4],inactive
same,AC50,[5],33.6 µM (active)
c1ccc2ccccc2c1,outcome,[1],inactive
same,outcome,[2],inactive
same,outcome,[3],inactive
same,outcome,[4],inactive
same,outcome,[5],inactive
NC(=O)c1nc(-c2cccc(-c3cc(F)ccc3OCC(F)(F)C(F)(F)F)c2)n[nH]1,AC50,[1],19.3 µM (active)
same,AC50,[2],40.3 µM (active)
same,AC50,[3],35.7 µM (active)
same,AC50,[5],26.2 µM (active)
CC[C@@H]1C[C@H](N(Cc2cc(C(F)(F)F)cc(C(F)(F)F)c2)C(C)=O)c2cc(C(F)(F)F)ccc2N1C(=O)OC(C)C,outcome,[1],inactive
same,outcome,[2],inactive
same,outcome,[3],inactive
same,outcome,[4],inactive
same,outcome,[5],inactive
Cc1cc2c(cc1C(F)(F)F)N(C(=O)Nc1ccc(Oc3cccnc3C)nc1)CC2,outcome,[1],inactive
same,outcome,[2],inactive
same,outcome,[3],inactive
same,outcome,[4],inactive
same,outcome,[5],inactive
